For 44 compounds, activity change results are on record in PubChem BioAssay AID651550 (National Center for Advancing Translational Sciences (NCATS), 2012).

Molecules are shown by their SMILES. The whole screen tested about 360,000 compounds, of which about 1,100 (0.31%) were called active. Cut-off read from the data, not from the text of the source: active = activity change below about -80%; inconclusive = mostly about -51% to -80%; inactive = weaker than that. For the sample, actives were picked, then their nearest neighbours and some compounds at random.
% is set by controls: 0 for no effect and ±100 for the full control effect.

In this assay the target is RAC-alpha serine/threonine-protein kinase (Homo sapiens) (UniProt P31749). The experiment in a line: HTS Assay for Inhibitors of Akt Phophorylation: Primary Screen. The conditions noted are these: Neuro2A IGF-stimulated pAkt S473 HTRF, 20 min; at 50 µM, stronger effect = lower value. A digest of the protocol:
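Neuro2A cells in DMEM with 0.5% FBS, overnight at 37 deg C, given compound at single 50 µM final, then IGF (6 nM final) for 20 min at 37 deg C. Lysed; phospho-Akt Ser473 by HTRF after 24 h, 665/615 ratio.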
(In TR-FRET formats the signal depends on donor and acceptor labels being close together.)
With `Nc1nc(C23CC4CC(CC(C4)C2)C3)cs1`, the activity change entry is “inactive”.

For the compound `O=C(O)Cc1csc(-c2cccc(Oc3ccccc3)c2)n1`, the activity change result is “inactive”.

In the case of `Cc1cccc(C2C3=C(CCCC3=O)N=C3c4ccccc4C(=O)C32)c1` (centres undefined), the activity change entry is “inactive”.

As to `CCn1cc(C(=O)N2CC(C)CC(C)C2)c(=O)c2cc(S(=O)(=O)N3CCCC3)ccc21` (centres undefined), the activity change result was “inactive”.

For `CCCc1nnc(NC(=O)CCC(=O)N2CCN(S(=O)(=O)c3ccc(OC)cc3)CC2)s1`, the activity change result is “inactive”.

Consider `CSc1ccccc1-c1nnc(-c2ccc(Cl)cc2)o1`, for which the activity change is -0.409% (inactive).

On to `Cc1cccc(N(C(=O)c2csnn2)C(C(=O)NCc2ccccc2)c2ccncc2)c1` (centres undefined), for which the activity change entry is “inactive”.

`Cc1cc(=O)n2nc(N3CCC(C(=O)Nc4c(F)c(F)c(F)c(F)c4F)CC3)sc2n1`: the activity change result was “inactive”.

For the compound `CC(NC(=O)C(=O)Nc1nccs1)c1ccccc1` (centres undefined), the activity change entry is “inactive”.

Take `S=C(NCCC1=CCCCC1)Nc1ccccc1`: the activity change is -117% (active).

As for `CC(=O)Nc1ccc(S(=O)(=O)N(C)CC(=O)NCCC2=CCCCC2)cc1`, the activity change result was “inactive”.

As for `Cc1cc(Br)cn2c(Cc3ccccc3C(F)(F)F)c(-c3ccc(Cl)cc3)nc12`, the activity change entry was “inactive”.

For the compound `O=C(NC1CCCCC1)C(c1cc2ccccc2o1)n1c(=O)c(-c2ccco2)nc2ccccc21` (centres undefined), the activity change result is “inactive”.

Consider `O=C1Nc2ccccc2-n2nnnc2C1N1CCN(c2cccc(C(F)(F)F)n2)CC1` (centres undefined), for which the activity change result is “inactive”.

As for `Cn1cccc1C(=O)N1CCc2ccccc2C1`, the activity change result was “inactive”.

`NC(=NC(=O)c1ccccc1)C1=C(O)CCC1=O`: the activity change was -110% (active).

For the compound `O=C1C(=O)N(CCN2CCOCC2)C(c2cccc(Cl)c2)/C1=C(/O)c1ccc2c(c1)OCO2` (centres undefined), the activity change entry is “inactive”.

On to `C=CCNC(=O)CC12CC3CC(C1)CC(CC(=O)NCC=C)(C3)C2`, for which the activity change result is “inactive”.

As for `Cc1cccc(C)c1NC(=O)C(c1ccc(C(F)(F)F)cc1)n1c(=O)c(-c2ccco2)nc2ccccc21` (centres undefined), the activity change result is “inactive”.

`COC(=O)C1=CN(c2c(C)cc(C)cc2C)C(N)=C(C#N)C1c1cccc(F)c1` (centres undefined): the activity change entry was “inactive”.

For `COCCN1C(=O)C(=O)/C(=C(/O)c2ccc(S(=O)(=O)N3CCOCC3)cc2)C1c1ccc(O)c(OC)c1` (centres undefined), the activity change entry was “inactive”.

With `O=C1CC2(CCCC2)C(=O)N1CN1CCN(S(=O)(=O)c2ccc(F)cc2F)CC1`, the activity change entry was “inactive”.

Regarding `O=C(NNC(=O)C1CCN(c2ncccn2)CC1)c1ccccc1`, the activity change entry is “inactive”.

Take `O=C(Nc1ncc2c(n1)-c1ccccc1OC2)c1ccc(Cl)cc1`: the activity change was -120% (active).

Regarding `CS(=O)(=O)N1CCN=C1SCc1ccc(F)cc1`, the activity change result was “inactive”.

As for `Cc1cc(C)cc(NS(=O)(=O)c2ccc(Oc3ncc(C(F)(F)F)cc3Cl)cc2)c1`, the activity change is -13.6% (inactive).

In the case of `COc1nc(NCc2ccc(Cl)cc2)nc(OC)n1`, the activity change was 1.36% (inactive).

With `CCOc1ccc2c(c1)cc(CN(C(=O)CC)C1CCCCC1)c1nnnn12`, the activity change is 1.69% (inactive).

In the case of `COC(=O)[C@@]12C[C@@H](CC(=O)NCc3cccc(C(F)(F)F)c3)C(=O)N(Cc3ccco3)C1=CCC(C)(C)C2`, the activity change result was “inactive”.

`Cc1cccc(OCc2nnc(SCn3nnc4ccccc4c3=O)o2)c1`: the activity change was -101% (active).

Turning to `CCc1c(-c2ccc(F)cc2)ncn1Cc1cccc(-c2ccccc2)c1`, the activity change entry is “inactive”.

As to `O=C(c1ccc2c(c1)C(=O)N(c1ccc(Cl)cc1)C2=O)N1CCN(c2ccccn2)CC1`, the activity change was -121% (active).

With `Cc1cccc(NC(=O)COC(=O)CCc2ccccc2)c1C`, the activity change entry was “inactive”.

Regarding `CCc1ccccc1N(CC(=O)NCCSCc1ccco1)S(C)(=O)=O`, the activity change entry was “inactive”.

Consider `O=C(O)CCSc1nnc(-c2ccccc2)n1-c1ccccc1`, for which the activity change is -109% (active).

On to `Cc1ccc2c(c1)N(C(=O)CCC(=O)NCc1cccnc1)CCO2`, for which the activity change entry was “inactive”.

Turning to `O=C(N[C@H]1CC[C@H](CC(=O)N2CCCCC2)O[C@@H]1CO)c1cccc(F)c1`, the activity change entry was “inactive”.

For the compound `COc1ccccc1NC(=O)C1CCN(C(=O)c2ccc(C(C)(C)C)cc2)CC1`, the activity change result was “inactive”.

Consider `CCC(C(=O)Nc1c(C)cccc1C)n1c(-c2cc(C)cs2)nc2ccccc21` (centres undefined), for which the activity change result was “inactive”.

As for `CCN(CC)C(=O)CSc1ncnc2c1cnn2-c1ccccc1`, the activity change is -110% (active).

Regarding `Cc1ccc2nc(Nc3ncc4c(n3)CC(C)(C)CC4=O)nc(C)c2c1`, the activity change result was “inactive”.

For the compound `Cc1cccc(C(=O)Nc2ccc3c(c2)C(=O)N(CC(C)C)C3=O)c1`, the activity change result is “inactive”.

Consider `O=C(NC(=O)c1ccc(Cl)c(Cl)c1)OC1CCS(=O)(=O)C1` (centres undefined), for which the activity change entry was “inactive”.

Consider `O=C(C[C@H]1CC[C@H]2[C@@H](COC[C@H](O)CN2C(=O)c2ccccn2)O1)N1CCN(c2ccccc2)CC1`, for which the activity change entry was “inactive”.
